This note sets out measurements from the supplement of paper PMC10681739.
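Note: Full-length recombinant human ETS1 or RUNX1 bound to double-stranded 36-bp genomic probes on microarrays, detected by protein-specific primary antibody and Alexa488 secondary, spot fluorescence as median of four replicate spots.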

In this experiment the target is RUNX1 (UniProt Q01196). The experiment in a line: RUNX1 binding intensity (PBM fluorescence) in presence of ETS1, normalised to RUNX1-only experiment (arbitrary fluorescence units); higher = stronger binding. The conditions noted are these: RUNX1 concentration 2 nM; ETS1 concentration 25 nM. The method, then: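 Cooperative gcPBM on 36-bp genomic probes with neighbouring ETS1 and RUNX1 sites. Recombinant human RUNX1 (2 nM) was incubated alone or with ETS1 (25 nM) and detected with anti-RUNX1 antibody plus Alexa488 secondary. Values are medians over 4 replicate spots; the RUNX1+ETS1 data were normalised to the RUNX1-only data. The probes sit in constant array flanks that are not printed.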
Sequence of RUNX1 (Q01196 whole entry): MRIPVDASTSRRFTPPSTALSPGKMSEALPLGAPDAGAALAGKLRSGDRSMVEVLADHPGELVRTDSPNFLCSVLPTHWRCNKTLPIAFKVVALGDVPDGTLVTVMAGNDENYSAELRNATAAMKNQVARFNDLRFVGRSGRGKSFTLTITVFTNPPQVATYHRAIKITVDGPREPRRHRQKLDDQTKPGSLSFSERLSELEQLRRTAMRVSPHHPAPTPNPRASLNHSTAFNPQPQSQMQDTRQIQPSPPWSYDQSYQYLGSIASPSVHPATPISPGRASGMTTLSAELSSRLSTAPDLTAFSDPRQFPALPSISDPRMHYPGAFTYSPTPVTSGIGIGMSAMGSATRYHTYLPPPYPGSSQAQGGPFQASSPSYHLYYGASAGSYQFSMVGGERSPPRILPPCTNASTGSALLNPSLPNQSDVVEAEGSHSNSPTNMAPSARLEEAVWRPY
As to TGGCTTTGCAGAAGGAAGCTGTGGTTTCTGGTCTTC, the RUNX1 binding intensity came to 1010. Then CAGGGTGTCGGCTTCCGGCGGTTGCCCACTTTCGGC, with 1790; and ATGGTGTAGAGAGGATGTGGGCTTTAAGGTCAGAGA, with 1000. The value for GGCCCAGGAAAGAGGCAGGGGTGCGGTTTCCCTCCG was 1480; that for CAGGTGTTCAGGAAACAAAACCACAGACTTTTTCAC was 6800. The value for ATGGGGAACGGGAAATACGGCGGGAACCACAATCGC was 1020. Turning to CGAAGCCAGGAAATAAGGATAAACCACAGAAAGAAA, the RUNX1 binding intensity stood at 2010.

For ACGTCTGTTTCCTGTGATTGAAACCGCAAGAAGAAG, the RUNX1 binding intensity was 18500. Then GCCTCCTCAGGAAATTGCCCAAAATAGCCACATGTC, with 1240; and TAAATGTTTCCTAAAAGCTCTTTCATAAACCACAGT, with 884. Turning to AACAAAGAGAGAGGAAGTGGGTTGGGCGGGGGGGGT, the RUNX1 binding intensity amounted to 1040. The value for CTTATCTTCTTCCTGTGAGCTGTGTGTGGGTGGCTC was 1580; that for GACCACTTCCTTTCTGTGTTTTGTGGTTTCACAACT was 9060; that for GGTCCGGAAACGATTCTGGACCTGCGGGTATATCCA was 1070. The value for GATCCCCCTCCTCCATCCTGTGGCTTCGGGTTGCCG was 1150; that for GGAGAGTTGACTTCCGGCGGCTTGTGGGAGTGCTGG was 1820; that for GCTTCTTCCGGCCGGGCCGAGAGGTGGTTACATTCG was 1940.

With TGGTTAGGGAGAGGGGGATGTGGTTAGGGTGAGGGA, the RUNX1 binding intensity was found to be 1140.

Turning to GGGCCCGGGCCAGGAAGTGGTTTTGCAGAGGTGTTT, the RUNX1 binding intensity is 1930.

Regarding TGCTCAAATGCAGGATGTGGTCTGAGAGTTTCTCCT, the RUNX1 binding intensity was 1680. The value for AGCTGCAGTTGGGCAGGAAACCACAATGTCGAAGAC was 2400.
